Assay results published in PubChem BioAssay AID1159580 (chemical genetic matrix, 2015).
The campaign covered roughly 5,500 compounds. About 2,000 (36%) were called active. Another 18% or so got no clear call; they are omitted. Rule as the data show it: active = normalized growth mostly below about 0.91 (no sharp cut-off); inconclusive = no clear call, values can overlap the other calls; inactive = mostly above about 0.92. The list shows a part of the results.

Assay: chemical genetic growth profiling, strain panel (AID 1159580);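 also: tested at 20 µM; growth read once vehicle control cultures reached saturation at 30 °C; 1 = growth at the plate median or of vehicle wells; lower values mean less growth of the strain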
Conditions: growth OD
[1] = S. cerevisiae deletion strains, locus YBR229C, strain ROT2, active compounds read low
[2] = S. cerevisiae deletion strains, locus YDL101C, strain DUN1, active compounds read low
[3] = S. cerevisiae deletion strains, locus YDR150W, strain NUM1, active compounds read low
[4] = S. cerevisiae deletion strains, locus YEL061C, strain CIN8, active compounds read low
[5] = S. cerevisiae deletion strains, locus YHR030C, strain SLT2, active compounds read low
[6] = S. cerevisiae deletion strains, locus YHR087W, strain rtc3, active compounds read low
[7] = S. cerevisiae deletion strains, locus YJR043C, strain POL32, active compounds read low
[8] = S. cerevisiae deletion strains, locus YJR075W, strain HOC1, active compounds read low
[9] = S. cerevisiae deletion strains, locus YLR039C, strain RIC1, active compounds read low
[10] = S. cerevisiae deletion strains, locus YLR058C, strain SHM2 (second series), active compounds read low
[11] = S. cerevisiae deletion strains, locus YLR085C, strain ARP6, active compounds read low
[12] = S. cerevisiae deletion strains, locus YLR262C, strain YPT6, active compounds read low
[13] = S. cerevisiae deletion strains, locus YML094W, strain GIM5, active compounds read low
[14] = S. cerevisiae deletion strains, locus YMR219W, strain ESC1, active compounds read low
[15] = S. cerevisiae deletion strains, locus YMR263W, strain SAP30, active compounds read low
[16] = S. cerevisiae deletion strains, locus YMR307W, strain GAS1, active compounds read low
[17] = S. cerevisiae deletion strains, locus YNL153C, strain GIM3, active compounds read low
[18] = S. cerevisiae deletion strains, locus YNL298W, strain CLA4 (second series), active compounds read low
[19] = S. cerevisiae deletion strains, locus YNL322C, strain KRE1, active compounds read low
[20] = S. cerevisiae deletion strains, locus YNR030W, strain Alg12, active compounds read low
[21] = S. cerevisiae deletion strains, locus YPL055C, strain LGE1, active compounds read low
[22] = S. cerevisiae deletion strains, locus YPL241C, strain CIN2, active compounds read low
[23] = S. cerevisiae deletion strains, locus YPR135W, strain CTF4, active compounds read low
[24] = S. cerevisiae strains, strain wild type, active compounds read low

Measured: normalized growth

O=c1[nH]c(-c2cc(Br)cs2)nc2ccc(Cl)cc12
active: [14] 1.13 [resistant]
inactive: S. cerevisiae deletion strains, locus YAL013W, strain DEP1, active compounds read low 1.01 | [1] 1.01 | [2] 1 | [3] 0.938 | [4] 1.01 | [5] 1.03 | [6] 1.04 | [7] 1.01 | [8] 1.06 | [9] 1.1 | [10] 1 | [11] 1.06 | [12] 1.07 | [13] 1.04 | [15] 0.954 | [16] 1.06 | [17] 1.04 | [18] 1.04 | [19] 1.01 | [20] 1.04 | [21] 0.896 | [22] 0.999 | [23] 1.07 | [24] 1.02

O=c1[nH]cnc2ccc(Br)cc12
inactive: [1] 1.01 | [2] 0.98 | S. cerevisiae deletion strains, locus YDL134C, strain PPH21, active compounds read low 1.01 | [3] 0.918 | [4] 0.998 | S. cerevisiae deletion strains, locus YGR078C, strain PAC10, active compounds read low 1 | [5] 0.994 | [6] 1.01 | S. cerevisiae deletion strains, locus YJL187C, strain SWE1, active compounds read low 1.01 | [7] 1.02 | [8] 1.01 | S. cerevisiae deletion strains, locus YKL190W, strain CNB1, active compounds read low 1.01 | [9] 1.02 | [10] 1.01 | [11] 1.01 | [12] 1.01 | [13] 0.98 | [14] 1.01 | [15] 0.949 | [16] 1.02 | [17] 1 | [18] 1.04 | [19] 1.01 | [20] 1.01 | [21] 0.921 | [22] 1.01 | [23] 0.97 | [24] 1

O=C(NC(Cc1cc(=O)[nH]c2ccccc12)C(=O)O)c1ccc(Cl)cc1 (configuration not stated)
inactive: S. cerevisiae deletion strains, locus YAL021C, strain ccr4, active compounds read low 1.01 | S. cerevisiae deletion strains, locus YAL026C, strain drs2, active compounds read low 1 | S. cerevisiae deletion strains, locus YAL030W, strain snc1, active compounds read low 1 | S. cerevisiae deletion strains, locus YBL061C, strain skt5, active compounds read low 1 | S. cerevisiae deletion strains, locus YBR009C, strain hhf1, active compounds read low 1.01 | S. cerevisiae deletion strains, locus YBR023C, strain chs3, active compounds read low 1.01 | S. cerevisiae deletion strains, locus YBR171W, strain sec66, active compounds read low 0.992 | S. cerevisiae deletion strains, locus YBR231C, strain swc5, active compounds read low 0.994 | S. cerevisiae deletion strains, locus YBR279W, strain paf1, active compounds read low 0.997 | S. cerevisiae deletion strains, locus YCL011C, strain gbp2, active compounds read low 1 | S. cerevisiae deletion strains, locus YCL016C, strain dcc1, active compounds read low 0.994 | S. cerevisiae deletion strains, locus YCL061C, strain MRC1, active compounds read low 0.994 | S. cerevisiae deletion strains, locus YCL069W, strain vba3, active compounds read low 1 | S. cerevisiae deletion strains, locus YCR088W, strain abp1, active compounds read low 0.994 | S. cerevisiae deletion strains, locus YDL005C, strain med2, active compounds read low 1 | S. cerevisiae deletion strains, locus YDL040C, strain nat1, active compounds read low 1 | S. cerevisiae deletion strains, locus YDR001C, strain nth1, active compounds read low 0.997 | S. cerevisiae deletion strains, locus YDR069C, strain doa4, active compounds read low 1 | S. cerevisiae deletion strains, locus YDR137W, strain rgp1, active compounds read low 0.969 | S. cerevisiae deletion strains, locus YDR159W, strain sac3, active compounds read low 1.01 | S. cerevisiae deletion strains, locus YDR195W, strain ref2 0.972 | S. cerevisiae deletion strains, locus YDR297W, strain sur2, active compounds read low 1.01 | S. cerevisiae deletion strains, locus YDR334W, strain swr1, active compounds read low 1.02 | S. cerevisiae deletion strains, locus YDR335W, strain msn5, active compounds read low 1 | S. cerevisiae deletion strains, locus YDR392W, strain spt3, active compounds read low 1.03 | S. cerevisiae deletion strains, locus YEL003W, strain gim4, active compounds read low 0.998 | S. cerevisiae deletion strains, locus YEL037C, strain rad23, active compounds read low 0.982 | S. cerevisiae deletion strains, locus YEL061C, strain CIN8 (second series), active compounds read low 1 | S. cerevisiae deletion strains, locus YER015W, strain faa2, active compounds read low 1.01 | S. cerevisiae deletion strains, locus YER016W, strain bim1, active compounds read low 1 | S. cerevisiae deletion strains, locus YER111C, strain swi4, active compounds read low 0.999 | S. cerevisiae deletion strains, locus YER155C, strain BEM2 (second series), active compounds read low 1 | S. cerevisiae deletion strains, locus YFR010W, strain ubp6, active compounds read low 0.995 | S. cerevisiae deletion strains, locus YGL167C, strain pmr1, active compounds read low 1.01 | S. cerevisiae deletion strains, locus YGL173C, strain kem1, active compounds read low 1.01 | S. cerevisiae deletion strains, locus YGL227W, strain vid30, active compounds read low 1 | S. cerevisiae deletion strains, locus YGL240W, strain doc1, active compounds read low 0.998 | S. cerevisiae deletion strains, locus YGL253W, strain hxk2, active compounds read low 1 | S. cerevisiae deletion strains, locus YHR013C, strain ard1, active compounds read low 1 | S. cerevisiae deletion strains, locus YHR027C, strain rpn1, active compounds read low 0.996 | [5] 0.993 | S. cerevisiae deletion strains, locus YHR079C, strain IRE1, active compounds read low 0.99 | S. cerevisiae deletion strains, locus YHR142W, strain chs7, active compounds read low 0.986 | S. cerevisiae deletion strains, locus YJL092W, strain hpr5, active compounds read low 0.998 | S. cerevisiae deletion strains, locus YJL095W, strain BCK1 (second series), active compounds read low 0.997 | S. cerevisiae deletion strains, locus YJL095W, strain BCK1, active compounds read low 0.988 | S. cerevisiae deletion strains, locus YJL115W, strain asf1, active compounds read low 1 | S. cerevisiae deletion strains, locus YJL129C, strain trk1, active compounds read low 1 | S. cerevisiae deletion strains, locus YJL154C, strain vps35, active compounds read low 1 | S. cerevisiae deletion strains, locus YJL164C, strain tpk1, active compounds read low 1 | S. cerevisiae deletion strains, locus YJL166W, strain qcr8, active compounds read low 0.995 | S. cerevisiae deletion strains, locus YJR066W, strain TOR1, active compounds read low 0.913 | S. cerevisiae deletion strains, locus YKL160W, strain elf1, active compounds read low 0.998 | S. cerevisiae deletion strains, locus YKR026C, strain gcn3, active compounds read low 0.994 | S. cerevisiae deletion strains, locus YKR091W, strain srl3, active compounds read low 1 | S. cerevisiae deletion strains, locus YLL001W, strain dnm1, active compounds read low 0.997 | S. cerevisiae deletion strains, locus YLL026W, active compounds read low 1 | S. cerevisiae deletion strains, locus YLL041C, strain sdh2, active compounds read low 0.997 | S. cerevisiae deletion strains, locus YLR027C, strain aat2, active compounds read low 0.994 | S. cerevisiae deletion strains, locus YLR113W, strain HOG1, active compounds read low 0.995 | S. cerevisiae deletion strains, locus YLR221C, strain rsa3, active compounds read low 0.999 | S. cerevisiae deletion strains, locus YLR258W, strain gsy2, active compounds read low 1 | S. cerevisiae deletion strains, locus YLR262C, strain YPT6 (second series), active compounds read low 1 | S. cerevisiae deletion strains, locus YLR320W, strain mms22, active compounds read low 0.996 | S. cerevisiae deletion strains, locus YLR342W, strain FKS1, active compounds read low 0.991 | S. cerevisiae deletion strains, locus YLR357W, strain rsc2, active compounds read low 0.993 | S. cerevisiae deletion strains, locus YLR370C, strain arc18, active compounds read low 1 | S. cerevisiae deletion strains, locus YLR384C, strain iki3, active compounds read low 0.998 | S. cerevisiae deletion strains, locus YML120C, strain ndi1, active compounds read low 1 | S. cerevisiae deletion strains, locus YMR058W, strain fet3, active compounds read low 1.01 | S. cerevisiae deletion strains, locus YMR125W, strain sto1, active compounds read low 1.01 | S. cerevisiae deletion strains, locus YMR129W, active compounds read low 0.983 | S. cerevisiae deletion strains, locus YMR205C, strain PFK2, active compounds read low 0.997 | S. cerevisiae deletion strains, locus YMR231W, strain pep5, active compounds read low 1.01 | S. cerevisiae deletion strains, locus YNL071W, strain lat1, active compounds read low 1.01 | S. cerevisiae deletion strains, locus YNL183C, strain NPR1, active compounds read low 0.934 | S. cerevisiae deletion strains, locus YNL209W, strain ssb2, active compounds read low 1 | S. cerevisiae deletion strains, locus YNL248C, strain rpa49, active compounds read low 0.994 | S. cerevisiae deletion strains, locus YNL322C, strain KRE1 (second series), active compounds read low 0.992 | S. cerevisiae deletion strains, locus YNR049C, strain mso1, active compounds read low 0.986 | S. cerevisiae deletion strains, locus YOR001W, strain rrp6, active compounds read low 0.988 | S. cerevisiae deletion strains, locus YOR070C, strain gyp1, active compounds read low 1.01 | S. cerevisiae deletion strains, locus YOR080W, strain dia2, active compounds read low 0.998 | S. cerevisiae deletion strains, locus YOR083W, strain WHI5, active compounds read low 1 | S. cerevisiae deletion strains, locus YOR106W, strain vam3, active compounds read low 0.993 | S. cerevisiae deletion strains, locus YOR231W, strain MKK1, active compounds read low 0.988 | S. cerevisiae deletion strains, locus YOR265W, strain rbl2, active compounds read low 1 | S. cerevisiae deletion strains, locus YOR270C, strain vph1, active compounds read low 1.03 | S. cerevisiae deletion strains, locus YOR290C, strain snf2, active compounds read low 1.01 | S. cerevisiae deletion strains, locus YPL051W, strain arl3, active compounds read low 1.01 | S. cerevisiae deletion strains, locus YPL078C, strain atp4, active compounds read low 0.999 | S. cerevisiae deletion strains, locus YPL106C, strain sse1, active compounds read low 1.01 | S. cerevisiae deletion strains, locus YPL240C, strain hsp82, active compounds read low 0.982 | S. cerevisiae deletion strains, locus YPL256C, strain CLN2, active compounds read low 1.01
